Results published in ChEMBL document CHEMBL3988442, “University of Dundee, Small-Polar-MMV Screening Library” (2021).

Legend:
[1] = molecular target: T1, Aspartate--tRNA(Asp/Asn) ligase (Mycobacterium tuberculosis (strain ATCC 25618 / H37Rv)) (UniProt P9WFW3); assay: Assay for Asp RNA synthetase-1 from Mycobacterium tuberculosis; format: functional; parameters: scale not given: direction of the effect not stated beside the values; conditions: 30 µM; further: in the data most compounds retested in dose-response had high values
T1 sequence (whole entry): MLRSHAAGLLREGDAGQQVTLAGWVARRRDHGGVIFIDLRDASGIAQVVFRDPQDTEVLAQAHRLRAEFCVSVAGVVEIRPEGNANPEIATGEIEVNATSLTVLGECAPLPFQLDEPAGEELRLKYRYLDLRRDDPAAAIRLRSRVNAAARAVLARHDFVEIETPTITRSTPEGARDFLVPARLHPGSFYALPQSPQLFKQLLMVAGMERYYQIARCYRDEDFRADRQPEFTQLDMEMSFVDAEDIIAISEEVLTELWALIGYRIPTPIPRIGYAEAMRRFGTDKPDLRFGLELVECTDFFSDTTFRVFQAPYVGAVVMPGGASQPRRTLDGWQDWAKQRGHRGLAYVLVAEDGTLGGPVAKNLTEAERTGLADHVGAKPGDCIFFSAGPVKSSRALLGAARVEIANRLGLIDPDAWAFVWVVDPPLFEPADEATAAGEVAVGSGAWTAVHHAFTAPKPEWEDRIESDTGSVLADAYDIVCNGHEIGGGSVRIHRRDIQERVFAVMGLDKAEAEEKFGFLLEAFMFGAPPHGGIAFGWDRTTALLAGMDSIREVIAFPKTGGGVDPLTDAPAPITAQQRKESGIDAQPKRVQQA

[2] = molecular target: Shiga toxin 2 (Escherichia coli O157:H7) (UniProt P09385+P09386); assay: E. coli 0.157:H7 Shiga Toxin SOP - stx2 screening assay; format: functional; parameters: scale not given: direction of the effect not stated beside the values; conditions: 30 µM

Row | SMILES | Percent Effect [1] [%] | Percent Effect [2] [%]
1 | c1cc(CNCc2ccnc(N3CCOCC3)c2)c2c(c1)OCCO2 | 1.9 | -11.8
2 | CCOC[C@H]1CC[C@H]2[C@H](CCN2C(=O)c2ccncc2F)O1 | 5.35 | -0.318
3 | COc1ccccc1OCc1cc(C(=O)N2CCN[C@H](C)C2)n[nH]1 | 0.167 | -31.9
4 | O=C(c1ccoc1)N1CC[C@@H]2[C@H]1CCC(=O)N2c1ccccc1 | 1.49 | 1.4
5 | CN(Cc1ccco1)C[C@H]1OC[C@@H]2CCN(Cc3cccnc3)C[C@@H]21 | 3.55 | -24.2
6 | Cc1cccc(-n2cc(C(=O)N3CCCC(n4cccn4)C3)nn2)c1 (configuration not stated) | 1.99 | -13.8
7 | COc1ccc(C(C)NC(=O)Cn2ccc(=O)n(C)c2=O)cc1OC (configuration not stated) | 2.15 | -8.59
8 | Cc1ccc(C(=O)N2CCSCC2)cc1NC(=O)NCCO | 0.137 | 5.64
9 | Cc1nc(CN(C)C2CCN(Cc3ccc4ccccc4n3)C2)no1 (configuration not stated) | 3.73 | -68.9
10 | CCN(C)c1ncnc2c1CCN(Cc1csc(C)n1)CC2 | -3.19 | -3.16
11 | Cn1ccnc1-c1ccccc1C(=O)N1CCc2c(nc(N)[nH]c2=O)C1 | 2.08 | -35.7
12 | O=C(NCCCNC(=O)c1cccc(O)c1)NCc1ccccc1F | -5.63 | -41.9
13 | Cc1cc(C2CCCN(C(=O)c3c(C)noc3C)C2)n[nH]1 (configuration not stated) | -1.62 | 8.79
14 | CS(=O)(=O)N1CCOC2(CCCN(c3cnccn3)C2)C1 (configuration not stated) | -5.91 | -3.98
15 | CN(C)C(=O)CO[C@@H]1CC[C@H]2[C@H]1OCCN2C(=O)C1CCOCC1 | -1.59 | -10.1
16 | NC(=O)CC1CCN(C(=O)CCOc2ccc(Cl)cc2)CC1 | -1.03 | 32.7
17 | Cc1cn2nc(N3CCCC3Cn3nc(C)cc3C)sc2n1 (configuration not stated) | -7.52 | -1.2
18 | O=C(CCC1CCCO1)NCc1ccnc(-n2cccn2)c1 (configuration not stated) | 7.84 | 21.6
19 | COc1ccc(C2=CCN(C(=O)CN(C)CC(N)=O)CC2)cc1 | -2.46 | -18.1
20 | Cc1cc(C)nc(N2CCN(C(=O)c3cc(Cl)c[nH]3)CC2)n1 | 1.48 | -6.42
21 | Cc1cnn(CC2CCCN2C(=O)c2cccc(CC#N)c2)c1 (configuration not stated) | -1.43 | 8.24
22 | O=C(CN1CCc2ccccc21)Nc1ccc(OC(F)F)cc1 | 0.418 | -7.39
23 | Cn1c(Cn2ccnc2)nnc1C1CCN(Cc2cccnc2N)CC1 | -2.34 | -12.5
24 | Cc1cnc(CN(C)CC2CCCN2c2cccnn2)cn1 (configuration not stated) | 2.77 | 7.46
25 | CCCS(=O)(=O)NC(C)C(=O)NCc1ccc(N2CCCC2)nc1 (configuration not stated) | 2.42 | 7.72
26 | COC(=O)CCC(=O)N1CCc2[nH]nc(-c3ccc(F)c(F)c3)c2C1 | 5.15 | -11.9

Row | SMILES | Percent Effect [1] [%] | Percent Effect [2] [%]
27 | CN(C)C(=O)c1ccc2c(c1)N(C)C(CC(=O)NCc1ccno1)CO2 (configuration not stated) | -2.42 | -9.52
28 | CC(=O)N(Cc1ncc(C(C)C)o1)C1CCN(Cc2nccn2C)C1 (configuration not stated) | 3.99 | 17.4
29 | CN(c1ccncn1)C1CC2(CCN(C(=O)c3cccs3)C2)C1 (configuration not stated) | -6.21 | -35.5
30 | CCc1nc(CC(=O)N2CCOCC2c2ncon2)cs1 (configuration not stated) | 1.11 | 11.7
31 | Cc1cnn(CC2CCCCN2CCC(=O)Nc2cc(C)on2)c1 (configuration not stated) | 1.03 | 5.5
32 | O=C(NCC1CCS(=O)(=O)C1)c1sccc1-c1ccc(F)cc1 (configuration not stated) | -1.09 | -3.87
33 | CC(O)CN1CCN(C(=O)c2ccc(Cn3cccc3)cc2)CC1 (configuration not stated) | 11 | 19.4
34 | Cc1ncc(-c2ccnc(N3CCCCCC3)n2)c(-c2cccnc2)n1 | 7.25 | -25.4
35 | Cc1ncccc1OC1(C(=O)NCCNc2ccccc2)CCNCC1 | -0.792 | 6.67
36 | COc1c(CNCCNC(=O)c2ccc(C)cc2)c(C)nn1C | -4.08 | -32.3
37 | O=C(NCC1CCCO1)c1c(-n2cnnn2)sc2c1CCC2 (configuration not stated) | 1.11 | 2.95
38 | CCCNC(=O)CN1CCN(Cc2csc(C(C)(C)C)n2)CC1 | -3.03 | 11.1
39 | Cc1cccc(NC(=O)N2CCCn3cnc(CN4CCCC4)c3C2)c1 | -3.25 | -16.8
40 | CCC(CC)C(=O)N1CCC2(C1)CN(c1ccccc1)C(=O)CN2C (configuration not stated) | -4.01 | -3.77
41 | CCNc1cc2c(nn1)CCN(C(=O)CC1CCCCC1)C2 | -7.97 | -4.17
42 | Cc1cc(OCC(=O)NC(C)c2ccc(N3CCOCC3)cc2)no1 (configuration not stated) | 5.44 | -21.7
43 | CSc1ccc(NC(=O)Nc2ccc3c(c2)N(S(C)(=O)=O)CC3)cc1 | -2.32 | -21.8
44 | CCOCCN1CCn2c(C)nnc2C1 | 1.76 | -30.6
45 | N#Cc1cccc(NC(=O)N[C@H](CO)c2ccccc2)c1 | 3.31 | -24.6
46 | Cc1nc(C)n(CC2CCCN2Cc2cn3ccsc3n2)n1 (configuration not stated) | 1.75 | -76
47 | CN(C)C(C(=O)N1CCC(N2CCSCC2)CC1)c1ccccc1F (configuration not stated) | -8.47 | -3.63
48 | CCCNC(=O)COc1ccc(C)cn1 | -4.7 | -36.7
49 | COCCN1C(=O)CO[C@H]2CN(Cc3c[nH]nc3-c3ccccc3)C[C@@H]21 | -1.03 | 7.69
50 | O=S(=O)(Cc1ccccc1)NCc1ccco1 | -3.04 | 4.92
51 | N#Cc1ccccc1C(=O)N1CCC2(CC(=O)NC2=O)C1 (configuration not stated) | -0.613 | -0.393
